Screening data: PubChem BioAssay, several laboratories
An excerpt weighted towards active compounds, which were near 4.6% of everything screened.
SKKanGAS inh: SKKanGAS growth inhibition; actives 1.3% (n = 300,000); inhibition, % at 7.5 µM; S. pyogenes SKKanGAS, kanamycin growth, BacTiter-Glo, 6 h;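 active = mean replicate score, as percent of positive control median, at least 50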;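 also: strain carries kanamycin resistance gene driven by streptokinase promoter and grows in 40 µg/ml kanamycin; loss of luminescence reflects streptokinase promoter inhibition or plain growth inhibition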
TIM10 inh: inhibits growth of TIM10 yeast strain | S. cerevisiae TIM10 strain growth, BacTiter-Glo luminescence, 24 h | actives 1.4% (n = 330,000) | inhibition, % at 10 µM;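 active = inhibition of 40% or more at the single tested concentration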;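 also: wild-type TIM10 isogenic control strain grown at permissive 25 °C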
tim10-1 inh: growth inhibitors of tim10-1 mutant yeast; S. cerevisiae tim10-1 ts strain growth, BacTiter-Glo, 24 h; inhibition, % at 20 µM; actives 2.2% (n = 330,000); AID 463190;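 active = inhibition of at least 40%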;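 also: mutant grown at 25 °C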
NLRP3 yeast inh: inhibitors of NALP3 inflammasome in yeast; Yeast reconstituted NLRP3/ASC/caspase-1, beta-gal luminescence, 24 h; inhibition, % at 10 µM; actives 0.39% (n = 330,000);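 active = inhibition of 50% or more; inactive = inhibition below 50%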
tim23-1 inh: inhibits growth of tim23-1 mutant yeast | inhibition, % at 20 µM | S. cerevisiae tim23-1 growth, BacTiter-Glo luminescence, 24 h | actives 1.3% (n = 330,000);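 active = growth inhibition of the mutant yeast at or above 50%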;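 also: temperature-sensitive mutant grown at 25 °C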
PfHsp90 yeast 2: reduces growth (ATP signal) of yeast expressing P. falciparum Hsp90; S. cerevisiae expressing PfHsp90, BacTiter-Glo ATP, 48 h; yeast lacking PDR1 and PDR3 efflux regulators; inhibition, % at 9.4 µM; actives 0.32% (n = 310,000);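 active = every replicate shows inhibition above about 80%, whatever the replicate mean, limit read from the data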
tim10-1 confirm: confirmation of tim10-1 mutant yeast growth inhibitors; shares compounds with tim10-1 inh; inhibition, % at 20 µM; AID 463213; S. cerevisiae tim10-1 ts strain growth, BacTiter-Glo, 24 h; actives 56% (n = 7,400);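 active = inhibition of yeast growth at or above a set limit in either of two repeat tests at 20 µM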;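 also: tim10-1 mutant grown at permissive 25 °C to find synthetic lethal compounds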
Of the large screens only hits and unclear results are named; the others gave an inactive call (follow-up assays come after a bar, where shown).

CC[N+](CC)(CC#Cc1ccccc1)CC(=O)c1ccc(Cl)cc1	tim10-1 inh 51 | tim10-1 confirm 45
Cc1[nH]n(-c2ccc(Cl)c(Cl)c2)c(=O)c1CCO	tim10-1 inh 43 | tim10-1 confirm inactive
COc1ccc(C(=O)COC(=O)CN2C(=O)C3C4CCC(C4)C3C2=O)cc1 (centres undefined)	none
Cc1ccc(NC(=O)COc2ccccc2)c(NC(=O)c2ccco2)c1	none
C=CCN(CC=C)C(=S)NC(=O)c1ccc(C)c(Br)c1	none
N/C(=N\OC(=O)c1ccc2c(c1)OCO2)c1cccnc1	none
Cc1ccc(S(=O)(=O)N2CCC(=O)CC2)cc1	none
C=CCn1c(SCC(=O)c2c(N)n(C)c(=O)n(C)c2=O)nnc1-c1ccoc1C	none (no result: SKKanGAS inh)
Cc1ccc(OCC(O)Cn2nc(C)cc2C)cc1 (centres undefined)	none
CCOC(=O)C1NN=C(C(=O)c2ccccc2)C1c1ccc(Cl)cc1 (centres undefined)	tim10-1 inh 43 | tim10-1 confirm inactive
COc1ccc2sc(N(CCCN(C)C)C(=O)c3ccc(S(=O)(=O)N4CCCc5ccccc54)cc3)nc2c1	tim10-1 inh 57 (no result: PfHsp90 yeast 2) | tim10-1 confirm 32
O=C(COC(=O)c1ccc(O)cc1O)NC12CC3CC(CC(C3)C1)C2	none (no result: SKKanGAS inh)
Nc1nc(-c2ccccc2)c(N=Nc2ccccc2Cl)s1	tim10-1 inh 55 | tim10-1 confirm inactive
Cc1c(C(=O)Nc2cccnc2)oc2ccc(Br)cc12	none
Cc1cc(/C=C\c2ccc3cc(N(C)C)ccc3[n+]2C)c(C)n1-c1ccccc1	tim10-1 inh 70, PfHsp90 yeast 2 108 (no result: SKKanGAS inh) | tim10-1 confirm 50
O=C(NCc1ccccc1CN1CCCC1)c1cccc(S(=O)(=O)N2CCOCC2)c1	none (no result: SKKanGAS inh)
O=C(Nc1ccc2c(c1)OCO2)c1ccc2c(c1)OCO2	none
COc1nc(OC)nc(Oc2ccc(Cl)cc2[N+](=O)[O-])n1	none
CC1(c2nnc(Cc3ccccc3)o2)CC(c2ccc(OC(F)(F)F)cc2)=NO1 (centres undefined)	none
CN(C)CCCN(C(=O)c1ccc(C(=O)c2ccccc2)cc1)c1nc2ccc(F)cc2s1	tim10-1 inh 49.0 | tim10-1 confirm inactive
Cc1ccc(-c2csc(NC(=O)CN3CC(C)OC(C)C3)n2)cc1 (centres undefined)	tim10-1 inh 40 | tim10-1 confirm 34
CCOC(=O)C1=C(CC)Nc2ccccc2N=C1NC(=O)c1oc2ccccc2c1C	SKKanGAS inh inconclusive, tim10-1 inh 43 | tim10-1 confirm inactive
COc1ccc(C(=O)Nc2cc(C(=O)O)cc(C(=O)O)c2)cc1Cl	none
CCCCc1ccc(N=N/C(C(=O)Nc2ccc(NC(C)=O)cc2OC)=C(/C)O)cc1	none
CC1CCCC(n2c(=S)[nH]c3ccccc3c2=O)C1C (centres undefined)	tim10-1 inh 42 (no result: PfHsp90 yeast 2) | tim10-1 confirm inactive
COc1ccc(-c2nc(CSCC(=O)NC3CCCc4ccccc43)c(C)o2)cc1OC (centres undefined)	tim10-1 inh 41 | tim10-1 confirm inactive
O=C(c1ccc(Oc2ccccc2)cc1)c1nc2c(n1O)CCCC2	tim10-1 inh 41.0 (no result: PfHsp90 yeast 2) | tim10-1 confirm inactive
O=C1/C(=C\c2ccc(-c3ccccc3[N+](=O)[O-])o2)C(c2ccccc2)=NN1c1ccccc1	none (no result: PfHsp90 yeast 2)
Cn1c(=O)[nH]c(=O)c2c1nc(N1CCCC1)n2CCCSc1nnnn1-c1ccccc1	none
CCOc1ccc(NC(=S)NNc2ccnc3cc(Cl)ccc23)cc1	tim10-1 inh 47 (no result: PfHsp90 yeast 2) | tim10-1 confirm inactive
O=C(C[C@H]1C[C@H](C(=O)N2CCCCC2)[C@@]2(CCc3ccccc3)c3[nH]c4ccc(Cl)cc4c3CCN2C1=O)NCc1ccco1	none (no result: SKKanGAS inh, NLRP3 yeast inh)
COCCCNC(=O)Cc1c(C)c2cc3c(cc2oc1=O)OC(C)(C)CC3	none
Cc1cnc(C(=O)Oc2c(C)ccc(C)c2C)cn1	none
O=C(NC1CCCCC1)c1ccc(-c2cccc([N+](=O)[O-])c2)o1	tim10-1 inh 41 | tim10-1 confirm inactive
O=C(CCN1CCN(c2ccccc2)CC1)c1ccc(Br)cc1	tim10-1 inh 44.7 | tim10-1 confirm inactive
CCOC(=O)CNc1c(-c2ccc(Cl)cc2)nc2cnccn12	none (no result: PfHsp90 yeast 2)
COc1ccccc1NC(=O)Cn1nnc(C(=O)NCCc2ccccc2)c1N	none (no result: PfHsp90 yeast 2)
CC1CCN(c2oc(-c3ccc(F)cc3)nc2C#N)CC1	tim10-1 inh 99 | tim10-1 confirm inactive
CCCCCCCCNC(=O)/C(C#N)=C/c1ccc(SC)cc1	tim10-1 inh 50 | tim10-1 confirm 38
COc1cc(C(=O)O/N=C(\N)Cc2ccc([N+](=O)[O-])cc2)cc(OC)c1OC	tim10-1 inh 63 (no result: PfHsp90 yeast 2) | tim10-1 confirm 53
COc1cc2[nH]c(C(=O)N3CCC(Cc4ccccc4)CC3)cc2c(OC)c1OC	tim10-1 inh 44 | tim10-1 confirm inactive
Cc1cc(=O)[nH]c(N=N/C(=N/Nc2ccc(O)cc2)c2ccccc2)n1	tim10-1 inh 50 | tim10-1 confirm 38
CCc1cc(C(=O)Cc2ccc(F)cc2)c(O)cc1O	none
O=C(N/N=C/C=C/c1ccccc1)NC1CCCCC1	none
Cc1cc(C(=O)CSc2nnc(-c3cccs3)o2)c(C)n1-c1ccccc1	tim10-1 inh 48 | tim10-1 confirm 34
CN(C)C(=O)c1ccc(NC(=O)CSc2nnc(-c3cccs3)n2N)cc1	none (no result: SKKanGAS inh)
CC1(C)C(=S)N(Cc2ccccc2)c2ccccc21	none
COc1cc2c(cc1OC)CN(C1CC(=O)N(c3c(C)cccc3C)C1=O)CC2 (centres undefined)	none
CCc1cccc(NC(=O)C2CCCN(c3ncnc4c3nc3n4CCCCC3)C2)c1 (centres undefined)	tim10-1 inh 40 | tim10-1 confirm inactive
O=C(c1ccc(Cl)cc1)C1CCN(Cc2ccccc2)CC1	none
O=C(c1nc2ccccc2s1)N1CCN(c2ccccn2)CC1	tim10-1 inh 45 (no result: SKKanGAS inh) | tim10-1 confirm inactive
N#C/C(=C\c1cn[nH]c1-c1ccc(Cl)cc1)C(=O)NCc1ccccc1	tim10-1 inh 43.0 | tim10-1 confirm 45.9
CCCc1cc(=O)n2nc(N3CCC(C(=O)N4CCN(c5ccc(OC)cc5)CC4)CC3)sc2n1	none
CC(NC(=S)Nc1ccc(Cl)cc1Cl)C(c1cccs1)N1CCCC1 (centres undefined)	tim10-1 inh 41.1 | tim10-1 confirm inactive
Cc1ccc(Cl)c(OC(=O)C2CSC3(C)CCC(=O)N23)c1 (centres undefined)	tim10-1 inh 40.1 | tim10-1 confirm inactive
O=C(c1ccc2nc(N3CCOCC3)sc2c1)N1CCC(Cc2ccccc2)CC1	tim10-1 inh 54 | tim10-1 confirm 43
Cc1ccc(CNC(=O)C2CCCN2C(=O)Nc2ccccc2)cc1 (centres undefined)	none
